# Experimental data reported in PubChem BioAssay (NCATS).
# Results filed as inconclusive are left out. Active and inactive are the calls of the source. Calls follow the shape of the dose curve; as a rule, active = well fitted cell-killing curve with a large enough effect; inconclusive = small, poorly fitted or top-dose-only effect; inactive = no such curve, though single readings can be large or run the other way.
# Assay: qHTS of pediatric cancer cell lines to identify multiple opportunities for drug repurposing: Primary screen for Rh30 cells (AID 1347107); also: % is scaled to controls: 0 for no effect and ±100 for the full control effect; nearly all actives have a fitted effect of over 75% in size
# Details: Rh30 rhabdomyosarcoma viability, CellTiter-Glo luminescence, 48 h; series mostly up to 46 µM; activity change, negative = cytotoxic: at the top concentration
# Procedure, shortened: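 Cells (500-1,000/well) rested 5 h, then received compounds for 48 h; metabolically active cells were measured by CellTiter-Glo luminescence. Final concentrations spanned up to 46 µM (MIPE, 11-point) or 0.59 nM-46 µM (NPC, 8-point) in primary screens, 11-point in follow-ups.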
row,SMILES,"activity change, negative = cytotoxic"
1,COc1ccc2ccc(=O)oc2c1CC=C(C)C,-16.5% (inactive)
2,COc1cc2c(cc1OC)[C@@H]1Cc3ccc(OC)c(OC)c3CN1CC2,2.66% (inactive)
3,CCCCCCOC(=O)N=C(N)c1ccc(NCc2nc3cc(C(=O)N(CCC(=O)OCC)c4ccccn4)ccc3n2C)cc1,16% (inactive)
4,c1cc(OCCN2CCCCC2)cc(-c2n[nH]c3ccc(-c4ncn[nH]4)cc23)c1,8.88% (inactive)
5,CC(C)n1c(C=C[C@H](O)C[C@H](O)CC(=O)O)c(-c2ccc(F)cc2)c2ccccc21,-13% (inactive)
6,COc1c(C)cnc(Cn2cnc3c(Cl)nc(N)nc32)c1C,-9.18% (inactive)
7,Cc1ccc(C(=O)N(CCCN)[C@@H](c2nc3cc(Cl)ccc3c(=O)n2Cc2ccccc2)C(C)C)cc1,10% (inactive)
8,COc1cc(F)c(C(C)C)cc1-c1ccc(C(F)(F)F)cc1CN1C(=O)O[C@H](c2cc(C(F)(F)F)cc(C(F)(F)F)c2)[C@@H]1C,11.4% (inactive)
9,CN1C(=O)C[C@H](C(=O)N[C@@H](Cc2cnc[nH]2)C(=O)N2CCC[C@@H]2C(N)=O)NC1=O,12.3% (inactive)
10,COc1cc(N2CCN(C)CC2)ccc1Nc1nc(N)c(C(=O)c2c(Cl)cccc2Cl)s1,2.78% (inactive)
11,CCC(=O)NCC[C@@H]1CCc2ccc3c(c21)CCO3,12.7% (inactive)
12,CCC(c1ccc(O)cc1)C(CC)c1ccc(O)cc1 (configuration not stated),-5.17% (inactive)
13,Nc1ccn([C@@H]2O[C@H](CO)[C@@H](O)[C@H]2O)c(=O)n1,-10.4% (inactive)
14,CC1C(=O)OC2C(O)C34C5CC(C(C)(C)C)C36C(OC(=O)C6O)OC4(C(=O)O5)C12O (configuration not stated),22.3% (inactive)
15,C[C@H]1COC2=C1C(=O)C(=O)c1c2ccc2c1CCCC2(C)C,9.49% (inactive)
16,Cc1csc(-c2nnc(Nc3ccc(Oc4ncccc4-c4ccnc(N)n4)cc3)c3ccccc23)c1,10.6% (inactive)
17,CNc1nc(-c2ccc3c(N)n[nH]c3c2)cc(N2C[C@@H](C(=O)NC3CCCCC3)CC[C@@H]2C)n1,-18.4% (inactive)

# Assay: qHTS of pediatric cancer cell lines to identify multiple opportunities for drug repurposing: Primary screen for Rh41 cells (AID 1347108); also: nearly all actives have a fitted effect of over 70% in size; also: potency is read from the fitted curve at half-maximal effect;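 as to activity change, negative = cytotoxic: luminescence drop marks cytotoxic hits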
# Details: Rh41 rhabdomyosarcoma viability, CellTiter-Glo luminescence, 48 h; series mostly up to 46 µM; activity change, negative = cytotoxic: at the top concentration
# Procedure, shortened: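 Luminescence from CellTiter-Glo served as readout of metabolically active cells after 48 h compound exposure. Titrations: MIPE 11-point, from 0.78 nM; NPC 8-point, from 0.59 nM (final). Concentration-response curves came straight from the primary screen.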
SMILES,Potency,"activity change, negative = cytotoxic"
CC1(C)CC(=O)c2c(C(F)(F)F)nn(-c3ccc(C(N)=O)c(NC4CCC(O)CC4)c3)c2C1 (configuration not stated),0.296 µM (active),
c1cc(OCCN2CCCCC2)cc(-c2n[nH]c3ccc(-c4ncn[nH]4)cc23)c1,,14.1% (inactive)
COc1ccc(-c2cc3nccn3c(Nc3ncccc3C(N)=O)n2)cc1OC,2.35 µM (active),
CC(C)n1c(C=C[C@H](O)C[C@H](O)CC(=O)O)c(-c2ccc(F)cc2)c2ccccc21,,-27.1% (inactive)
OCCn1cc(-c2ccc3c(c2)CCC3=NO)c(-c2ccncc2)n1,,1.63% (inactive)
COc1c(C)cnc(Cn2cnc3c(Cl)nc(N)nc32)c1C,1.18 µM (active),
CN1CCN(c2cccc(Nc3nc4c(-c5ccc(S(C)(=O)=O)cc5)cccn4n3)c2)CC1,18.7 µM (active),
COc1cc(F)c(C(C)C)cc1-c1ccc(C(F)(F)F)cc1CN1C(=O)O[C@H](c2cc(C(F)(F)F)cc(C(F)(F)F)c2)[C@@H]1C,,13% (inactive)
COc1cc(N2CCN(C)CC2)ccc1Nc1nc(N)c(C(=O)c2c(Cl)cccc2Cl)s1,,-10.7% (inactive)
COc1ccc(Cn2ccc3ccc(C(=O)NO)cc32)cc1,,0.732% (inactive)
CCC(c1ccc(O)cc1)C(CC)c1ccc(O)cc1 (configuration not stated),,-8.49% (inactive)
Nc1ccn([C@@H]2O[C@H](CO)[C@@H](O)[C@H]2O)c(=O)n1,,-26.5% (inactive)
CC1C(=O)OC2C(O)C34C5CC(C(C)(C)C)C36C(OC(=O)C6O)OC4(C(=O)O5)C12O (configuration not stated),,29.2% (inactive)
N#CC(c1ccnc(NCCc2cccnc2)n1)c1nc2ccccc2s1 (configuration not stated),23.5 µM (active),
COc1cc2nccc(Oc3ccc(NC(=O)Nc4cc(C)on4)c(Cl)c3)c2cc1OC,14.8 µM (active),
